Inconclusive results are not listed. Calls of active or inactive are those of the source. The call rests on the fitted dose curve.
assay: A qHTS for Small Molecule Inhibitors of Shiga Toxin (Confirmatory); details: Cell-based Shiga toxin protection reporter assay; series mostly up to 38.3 µM; activity, positive = inhibition of toxin: at the top concentration; further: nearly all actives have a fitted effect of over 75% in size; on activity, positive = inhibition of toxin: 0% is about no effect
Potency means the concentration at half of the fitted maximal effect.

SMILES	activity, positive = inhibition of toxin	Potency
O=C(NCCC1=CCCCC1)C1CCN(S(=O)(=O)c2cccc3cccnc23)CC1	27% (inactive)	
CC(=O)c1ccc(N2CCN(C(=O)c3ccc4nc[nH]c4c3)CC2)cc1	21.4% (inactive)	
Cc1cc(C(=O)COC(=O)C2CC2)c(C)n1-c1ccc(F)cc1		4 µM (active)
COc1ccc(CNCC(=O)Nc2sccc2C#N)cc1		20 µM (active)
COc1ccc(N(CCC#N)S(=O)(=O)c2ccc(Cl)cc2)cc1	5.18% (inactive)	
CCN(C1CCCCC1)S(=O)(=O)c1ccc(S(=O)(=O)NCc2ccncc2)cc1	34.1% (inactive)	
Cc1sc(NC(=O)COc2cccc(-n3cnnn3)c2)c(C#N)c1C	2.39% (inactive)	
CC1Cc2ccccc2N1Cc1cc(=O)n2ccsc2n1 (configuration not stated)	-26.7% (inactive)	
Cc1ccc(N/C(C(Cl)=C(Cl)Cl)=C(/Cl)[N+](=O)[O-])c(C)c1	-15.4% (inactive)	
CCOC(=O)N1CCN(C(=O)CCC(=O)c2ccc(OCC)cc2)CC1	5.96% (inactive)	
NC(=O)C1CCN(C(=O)C2c3ccccc3C(=O)N3CCc4ccccc4C23)CC1 (configuration not stated)	-53.8% (inactive)	
CCC(=O)N1CCN(c2ccccc2NC(=O)c2ccc([N+](=O)[O-])o2)CC1		4 µM (active)
COc1ccccc1NC(=O)CSc1nnc(CC(=O)Nc2ccccc2F)n1C	-1.04% (inactive)	
COc1ccccc1C(=O)Nc1nnc(SCC(=O)Nc2ccc3c(c2)oc2ccccc23)s1		3.18 µM (active)
COc1ccccc1C(=O)NNC(=O)c1ccc2ccccc2c1		0.0006 µM (active)
CC(=O)N/C(=C\c1ccccc1)C(=O)Nc1ccccc1C		0.0798 µM (active)
CCn1c(SCC(=O)NCc2ccco2)nc2c1c(=O)n(C)c(=O)n2C	73.1% (inactive)	
O=C(Nc1ccccc1)c1ccccc1O		14.2 µM (active)
Cc1cccc(C(=O)NC(NCCc2ccccc2)C(Cl)(Cl)Cl)c1 (configuration not stated)	24.6% (inactive)	

SMILES	activity, positive = inhibition of toxin	Potency
Cc1cc(C)nc(Sc2ccc3nnnn3n2)n1		28.3 µM (active)
O=C(Nc1ccc2oc(-c3ccccc3)nc2c1)c1ccc2c(c1)OCCO2		14.2 µM (active)
O=C(Cc1c[nH]c2ccccc12)NCc1ccc(Cl)cc1	-8.01% (inactive)	
CCOc1ccc2nc(SCC(=O)NC3CCCCC3)[nH]c2c1	-7.39% (inactive)	
COc1ccc(C/C(O)=C(\C#N)c2nc3ccccc3s2)cc1	6.3% (inactive)	
COc1ccc(C(=O)CC(=O)C(=O)Nc2ccc(C)cc2Cl)cc1	17.8% (inactive)	
COc1cc(O)c2c(c1)oc(=O)c1c3cc(O)c(O)cc3oc21		7.98 µM (active)
CCOC(=O)Cc1csc(NC(=O)CSc2ncnc3c2cnn3-c2ccc(OC)cc2)n1		5.04 µM (active)
Cc1ccc(OCC(=O)NNC(=O)CCC(=O)Nc2ccc(C)cc2C)cc1	19.3% (inactive)	
COC(=O)c1c(NC(=O)c2ccn(C)n2)sc2c1CCC2		2.83 µM (active)
CC1CC(C)CN(C(=O)C(NS(=O)(=O)c2ccc(Br)s2)c2ccccc2)C1 (configuration not stated)		2.25 µM (active)
CC1CCc2sc(C(=O)NN)cc2C1 (configuration not stated)	3.83% (inactive)	
O=C(O)c1ccn(Cn2cnc3ccccc32)n1	-19.1% (inactive)	
C/C1=C\[C@@H](O)C(C(C)C)C(OC(=O)c2ccc(O)cc2)C/C(C)=C/CC1 (some centres not stated)		17.9 µM (active)
O=C(/C=C/C#Cc1cccc(NS(=O)(=O)c2ccccc2)c1)NO		11.3 µM (active)
Nc1nc(-c2nn(Cc3ccccc3F)c3ncccc23)ncc1C1CC1	13.7% (inactive)	
Cc1ccc2c(N)[nH]nc2n1	-50.9% (inactive)	
O=C(Cc1cccs1)Nc1ccc(-c2nnc(-c3ccco3)o2)cc1		4 µM (active)

Source: PubChem BioAssay AID2320 (National Center for Advancing Translational Sciences (NCATS), 2010)
